From PubChem BioAssay (EPA / NIEHS) come the findings set out here.

Read-out in assay [1]: Matrix Metallopeptidase 1 (MMP1), MMP1 (gene 4312)
The assay can be described thus: BSK_BE3C_MMP1: BioMAP Diversity Plus: BE3C Assay for Matrix Metallopeptidase 1 (MMP1) Biomarker Activity (AID 2283024). The following applies: primary human bronchial epithelial cells; actives raise or lower the signal. A digest of the protocol: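 ELISA read-out of MMP1 in human lung bronchial epithelial primary cultures, 24 h post-dose; bidirectional curve fit vs DMSO baseline, gain or loss of signal scored.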

Read-out in assay [2]: Pselectin, SELP (gene 6403)
The experiment in a line: BSK_4H_Pselectin: BioMAP Diversity Plus: 4H Assay for Pselectin Biomarker Activity (AID 2283026). The following applies: primary human endothelial cells (HUVEC); actives raise or lower the signal. A digest of the protocol:
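HUVEC, 24 h chemical exposure; P-selectin read by ELISA. Bidirectional curve fit vs DMSO baseline; gain or loss of signal scored.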

Assay [3] is described as follows: BSK_4H_SRB: Viability Assessment in the BioMAP Diversity Plus: 4H Assay (AID 2283027).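 Also: cells exposed to compound for 24 h before staining.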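 As to AC50: curves fitted both ways versus DMSO so AC50 may be loss or gain.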 The following applies: primary human endothelial cells (HUVEC). A digest of the protocol: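 Cytotoxicity readout: sulforhodamine B (0.1%) staining of total protein after 10% TCA fixation, measured at 560 nm in human umbilical vein endothelium at 24 h. DMSO set the baseline; fitting was bidirectional.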

Read-out in assay [4]: Thrombomodulin, THBD (gene 7056)
The experiment in a line: BSK_3C_Thrombomodulin: BioMAP Diversity Plus: 3C Assay for Thrombomodulin Biomarker Activity (AID 2283029). The note with it: primary human endothelial cells (HUVEC); actives raise or lower the signal. The method in brief:
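HUVEC, 3C conditions; compound 24 h; thrombomodulin by ELISA; bidirectional curve fit vs DMSO baseline; parallel SRB total-protein staining for cytotoxicity.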

Read-out in assay [5]: Vascular endothelial growth factor receptor 2 (Homo sapiens) (UniProt P35968)
The experiment in a line: BSK_4H_VEGFRII: BioMAP Diversity Plus: 4H Assay for Vascular endothelial growth factor receptor 2 (VEGFR2) Biomarker Activity (AID 2283031). The following applies: primary human endothelial cells (HUVEC); actives raise or lower the signal. A digest of the protocol: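 VEGFRII levels on human vascular endothelial primary cells were determined by ELISA at 24 hours post-dosing, with gain- or loss-of-signal fitted against DMSO controls.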

Read-out in assay [6]: Human Leukocyte Antigen - DR isotype (HLADR), HLA-DRA (gene 3122)
The experiment in a line: BSK_BE3C_HLADR: BioMAP Diversity Plus: BE3C Assay for Human Leukocyte Antigen - DR isotype (HLADR) Biomarker Activity (AID 2283032). The following applies: primary human bronchial epithelial cells; actives raise or lower the signal. A digest of the protocol: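 Primary human bronchial epithelial cells (BE3C); 24 h chemical exposure; HLA-DR by ELISA; bidirectional curve fit vs DMSO baseline.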

Read-out in assay [7]: Vascular cell adhesion molecule 1 (VCAM1), VCAM1 (gene 7412)
The experiment in a line: BSK_4H_VCAM1: BioMAP Diversity Plus: 4H Assay for Vascular cell adhesion molecule 1 (VCAM1) Biomarker Activity (AID 2283033).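 As to outcome: cell-surface VCAM-1 protein measured by ELISA.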 The following applies: primary human endothelial cells (HUVEC); actives raise or lower the signal. The method in brief:
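HUVEC, 24 h post-dose; VCAM-1 by ELISA. Bidirectional curve fit vs DMSO baseline. Parallel SRB total-protein stain (0.1% SRB after 10% TCA fixation, 560 nm) for cytotoxicity.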

Read-out in assay [8]: Interferon-gamma inducible Protein 10 (IP10), CXCL10 (gene 3627)
The assay can be described thus: BSK_BE3C_IP10: BioMAP Diversity Plus: BE3C Assay for Interferon-gamma inducible Protein 10 (IP10) Biomarker Activity (AID 2283034). The following applies: primary human bronchial epithelial cells; actives raise or lower the signal. The method in brief: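 ELISA readout of IP-10 in BE3C system: primary human bronchial epithelial cells, 24 h post-dosing; bidirectional curve fit vs DMSO baseline.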

Read-out in assay [9]: Monokine induced gamma interferon (MIG), CXCL9 (gene 4283)
The experiment in a line: BSK_BE3C_MIG: BioMAP Diversity Plus: BE3C Assay for Monokine induced gamma interferon (MIG) Biomarker Activity (AID 2283035).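 As to outcome: MIG protein measured by ELISA in BE3C cultures after 24 h of dosing.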 The following applies: primary human bronchial epithelial cells; actives raise or lower the signal. A digest of the protocol:
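hu bronchial epithelial 1° cells, 24 h cpd; MIG by ELISA; bidirectional fit, DMSO = baseline.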

Read-out in assay [10]: Plasminogen activator inhibitor-1 (PAI1), SERPINE1 (gene 5054)
The experiment in a line: BSK_BE3C_PAI1: BioMAP Diversity Plus: BE3C Assay for Plasminogen activator inhibitor-1 (PAI1) Biomarker Activity (AID 2283037). The note with it: primary human bronchial epithelial cells; actives raise or lower the signal. A digest of the protocol:
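ELISA read-out of PAI-1 from human bronchial epithelial primary cells, 24 h post-dosing; bidirectional curve fit vs DMSO baseline, gain or loss of signal scored.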

Read-out in assay [11]: urokinase plasminogen activator (uPA), PLAU (gene 5328)
The assay can be described thus: BSK_BE3C_uPA: BioMAP Diversity Plus: BE3C Assay for urokinase plasminogen activator (uPA) Biomarker Activity (AID 2283038).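 As to outcome: uPA protein level quantified by ELISA in cell cultures; uPA read one day after compound addition.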 The note with it: primary human bronchial epithelial cells; actives raise or lower the signal. The method in brief:
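Measured by ELISA: uPA from human primary bronchial epithelial cells 24 h after chemical treatment. Values derive from bidirectional curve fitting with DMSO serving as negative control. Total protein by SRB staining in parallel wells flagged overt cytotoxicity.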

Read-out in assay [12]: Urokinase-type plasminogen activator receptor (uPAR), PLAUR (gene 5329)
The assay can be described thus: BSK_BE3C_uPAR: BioMAP Diversity Plus: BE3C Assay for Urokinase-type plasminogen activator receptor (uPAR) Biomarker Activity (AID 2283039).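 As to outcome: uPAR protein level measured by ELISA on the cells; cells exposed to compound for one day before measurement.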 The following applies: primary human bronchial epithelial cells; actives raise or lower the signal. The method in brief: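 ELISA readout of uPAR on human lung primary bronchial epithelial cells, 24 h post-dosing. Bidirectional curve fit relative to DMSO vehicle baseline; gain or loss of signal both scored.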

Read-out in assay [13]: Interleukin-6 (IL6), IL6 (gene 3569)
The assay can be described thus: BSK_CASM3C_IL6: BioMAP Diversity Plus: CASM3C Assay for Interleukin-6 (IL6) Biomarker Activity for (AID 2283040). The note with it: primary human coronary artery smooth muscle cells; actives raise or lower the signal.

Read-out in assay [14]: Tissue plasminogen activator (tPA), PLAT (gene 5327)
The experiment in a line: BSK_BE3C_tPA: BioMAP Diversity Plus: BE3C Assay for Tissue plasminogen activator (tPA) Biomarker Activity (AID 2283041).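 Also: tPA level quantified by ELISA one day after compound addition.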 The following applies: primary human bronchial epithelial cells; actives raise or lower the signal. A digest of the protocol: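 ELISA read-out of tPA on human primary bronchial epithelial cells, 24 h post-dosing; bidirectional fit vs DMSO negative control/baseline.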

Read-out in assay [15]: Interleukin-8 (IL8), CXCL8 (gene 3576)
The experiment in a line: BSK_CASM3C_IL8: BioMAP Diversity Plus: CASM3C Assay for Interleukin-8 (IL8) Biomarker Activity (AID 2283042).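 Also: IL-8 protein level quantified by ELISA.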 The note with it: primary human coronary artery smooth muscle cells; actives raise or lower the signal.

Read-out in assay [16]: Human Leukocyte Antigen - DR isotype (HLADR), HLA-DRA (gene 3122)
The experiment in a line: BSK_CASM3C_HLADR: BioMAP Diversity Plus: CASM3C Assay for Human Leukocyte Antigen - DR isotype (HLADR) Biomarker Activity (AID 2283043).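 Also: cell-surface HLA-DR protein level quantified by ELISA.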 The note with it: primary human coronary artery smooth muscle cells; actives raise or lower the signal.

A short description of assay [17]: BSK_3C_Vis: BioMAP Diversity Plus: 3C Assay for Morphology Visualization (AID 2283025).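 Also: fitted both ways so gain or loss versus DMSO counts.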 The following applies: primary human endothelial cells (HUVEC). A digest of the protocol: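 HUVEC, 3C system; light microscopy of morphology at 24 h post-dose. Bidirectional fit vs DMSO baseline. Secondary readout, background-control function.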
Read-out in assay [18]: Urokinase-type plasminogen activator receptor (uPAR), PLAUR (gene 5329)
The experiment in a line: BSK_4H_uPAR: BioMAP Diversity Plus: 4H Assay for Urokinase-type plasminogen activator receptor (uPAR) Biomarker Activity (AID 2283030). The note with it: primary human endothelial cells (HUVEC); actives raise or lower the signal. A digest of the protocol:
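Chemicals are dosed onto human vascular endothelial primary cells (umbilical vein). After 24 h, uPAR is read by ELISA. Gain or loss of signal is fitted relative to DMSO.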

Read-out in assay [19]: Transforming growth factor beta 1 (TGFb1), TGFB1 (gene 7040)
The assay can be described thus: BSK_BE3C_TGFb1: BioMAP Diversity Plus: BE3C Assay for Transforming growth factor beta 1 (TGFb1) Biomarker Activity (AID 2283036;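 as to outcome: TGF-b1 protein level measured by ELISA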). The following applies: primary human bronchial epithelial cells; actives raise or lower the signal. A digest of the protocol:
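Read-out: ELISA for TGF-b1 in primary human bronchial epithelial cultures, 24 h post-dose. Bidirectional curve fitting vs DMSO control; gain or loss of signal both scored.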

Assay [20] is described as follows: BSK_BE3C_SRB: Viability Assessment in the BioMAP Diversity Plus: BE3C Assay (AID 2283028). The following applies: primary human bronchial epithelial cells. The method in brief:
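Overt cytotoxicity was assessed as total protein in confluent human primary bronchial epithelial cultures 24 h after chemical addition, using 0.1% sulforhodamine B staining read at 560 nm.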

Activity calls are given as the source filed them. The calls were made as follows: active = hit-call score of the fitted dose curve at least 0.9, where 1 is the maximum; inactive = score below 0.9.

As to `COC(=O)Cc1ccccc1`, the result in assay [1], in [2], in assay [3], in assay [4], in assay [5] and in assay [6] was inactive. For the same compound, the result in assay [7], in assay [8], in assay [9], in assay [10], in assay [11] and in assay [12] was inactive. Moreover, the outcome in [13], in [14], in [15] and in [16] was inactive.

In the case of `CCN1CCC2(CC1)COc1cc3c(cc12)N(C(=O)c1ccc(-c2ccc(-c4nnc(C)o4)cc2C)cc1)CC3`, the outcome in [1], in assay [4], in assay [5] and in assay [19] was inactive. Further, the concentration at half-maximal activity (AC50) – broadly, the midpoint of the concentration-response curve, whichever way the signal moves – in assay [17] was 6.51 µM (active); in assay [2] it was 12 µM (active); in assay [3] it was 23.1 µM (active); in assay [18], 18.7 µM (active); in assay [6], 10.5 µM (active); in assay [7] it was 27.8 µM (active). Further, the half-maximal activity concentration (AC50) in assay [8] is 14.4 µM (active); in [9] it was 23.8 µM (active); in [10] it was 12.5 µM (active); in assay [11], 18.7 µM (active); in assay [12], 18.7 µM (active); in [13], 31.7 µM (active). For the same compound, the figures for the AC50 in [15] and in assay [16] were 27.9 µM (active) and 15.3 µM (active), respectively.

Take `CCCCCCCCc1ccc(O)cc1`: the AC50 in [1] was 31.7 µM (active); in assay [17], 39.3 µM (active); in [2], 25.6 µM (active); in assay [3] it was 34.3 µM (active); in [4], 34.3 µM (active); in assay [18] it was 37.2 µM (active). For the same compound, the AC50 in [6] was 33 µM (active); in assay [7], 33.2 µM (active); in assay [8], 31.9 µM (active); in [9], 37.7 µM (active); in assay [19], 30.5 µM (active); in [10] it was 33.9 µM (active). Moreover, the AC50 in [11] is 32.7 µM (active); in assay [12] it was 32.5 µM (active); in assay [13], 20.1 µM (active); in assay [15], 30.1 µM (active); in assay [16], 20.1 µM (active).

Take `CCC(C)(C)c1ccc(O)c(C(C)(C)CC)c1`: the half-maximal activity concentration (AC50) in [1] was 34.8 µM (active); in [17], 6.71 µM (active); in assay [2], 7.72 µM (active); in [3], 11.7 µM (active); in [4], 34.5 µM (active); in [18], 11.4 µM (active). Also, the AC50 is 25.2 µM (active) in assay [6]; 10.4 µM (active) in [7]; 19 µM (active) in [8]; 36 µM (active) in assay [9]; 20 µM (active) in [19]; 31.4 µM (active) in [10]. Moreover, the concentration at half-maximal activity (AC50) in assay [11] is 32.4 µM (active); in [12] it was 36.6 µM (active); in assay [13] it was 29.4 µM (active); in [15], 38.7 µM (active); in [16], 16.4 µM (active). Besides, in assay [5], the outcome was inactive.

For `O=C(O)CCC(F)(C(F)(F)F)C(F)(F)F`, the result in assay [1], in [2], in [3], in assay [20], in assay [4] and in assay [18] was inactive. Besides, the result in assay [5], in assay [6], in assay [7], in assay [8], in [9] and in assay [10] was inactive. Further, the result in [11], in assay [12], in [13], in [15] and in assay [16] was inactive.
